Legend:
Details in all cases: 0.5 µM; time after treatment 48 h; PC9 signalome
PC9 [1] = assay: AKT reporter activity score (signed KS statistic vs DMSO) (signed KS statistic (-1 to 1)); higher = stronger activation of the pathway reporter relative to DMSO
PC9 [2] = assay: RAR reporter activity score (signed KS statistic vs DMSO) (signed KS statistic (-1 to 1)); higher = stronger activation of the pathway reporter relative to DMSO
PC9 [3] = assay: PKC reporter activity score (signed KS statistic vs DMSO) (signed KS statistic (-1 to 1)); higher = stronger activation of the pathway reporter relative to DMSO
PC9 [4] = assay: PKA reporter activity score (signed KS statistic vs DMSO) (signed KS statistic (-1 to 1)); higher = stronger activation of the pathway reporter relative to DMSO
PC9 [5] = assay: p38 reporter activity score (signed KS statistic vs DMSO) (signed KS statistic (-1 to 1)); higher = stronger activation of the pathway reporter relative to DMSO
PC9 [6] = assay: HIF reporter activity score (signed KS statistic vs DMSO) (signed KS statistic (-1 to 1)); higher = stronger activation of the pathway reporter relative to DMSO
PC9 [7] = assay: ERK reporter activity score (signed KS statistic vs DMSO) (signed KS statistic (-1 to 1)); higher = stronger activation of the pathway reporter relative to DMSO
PC9 [8] = assay: JNK reporter activity score (signed KS statistic vs DMSO) (signed KS statistic (-1 to 1)); higher = stronger activation of the pathway reporter relative to DMSO
PC9 [9] = assay: WNT reporter activity score (signed KS statistic vs DMSO) (signed KS statistic (-1 to 1)); higher = stronger activation of the pathway reporter relative to DMSO
PC9 [10] = assay: NFkB reporter activity score (signed KS statistic vs DMSO) (signed KS statistic (-1 to 1)); higher = stronger activation of the pathway reporter relative to DMSO
PC9 [11] = assay: YAP/TAZ reporter activity score (signed KS statistic vs DMSO) (signed KS statistic (-1 to 1)); higher = stronger activation of the pathway reporter relative to DMSO

SMILES: CC[C@@H]1/C=C/C=C/C[C@H](C)[C@H](O)[C@](C)(O)C(=O)[C@H](C)[C@@H](O)[C@H](C)C(=O)[C@H](C)[C@@H](O)[C@H](C)/C=C/C(=O)O[C@H]2[C@@H](C)[C@@H](CC1)O[C@@]1(CC[C@@H](C)[C@@H](C[C@H](C)O)O1)[C@@H]2C [Oligomycin A]
- AKT reporter activity score (PC9 [1]): -0.252
- RAR reporter activity score (PC9 [2]): 0.0549
- PKC reporter activity score (PC9 [3]): 0.0686
- PKA reporter activity score (PC9 [4]): -0.0505
- p38 reporter activity score (PC9 [5]): -0.305
- HIF reporter activity score (PC9 [6]): 0.335
- ERK reporter activity score (PC9 [7]): 0.114
- JNK reporter activity score (PC9 [8]): 0.0667
- WNT reporter activity score (PC9 [9]): 0.138
- NFkB reporter activity score (PC9 [10]): 0.0911
- YAP/TAZ reporter activity score (PC9 [11]): 0.161
